Experimental data published in PubChem BioAssay.
Active and inactive are the calls of the source.

Columns and labels:
[1] = test system: Plasmodium falciparum Sir2 (PF13_0152, Sir2A); assay: pfSir2 binders on small-molecule microarrays, primary screen, biochemical, small-molecule microarray, 635 nm fluorescence (AID 1098); details: small-molecule microarray binding, fluorescence 635 nm; higher = more signal;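 further: score merges spot fluorescence intensity with its signal-to-noise ratio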
[2] = small-molecule microarray binders of probe aDKK1, primary screen, biochemical, biotinylated probe, 635/667 nm fluorescence (AID 1099); details: higher = more signal;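 further: score merges 667nm spot fluorescence with signal to noise across triplicate slides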
[3] = small-molecule microarray binders of probe aCHRDL2, primary screen, biochemical, biotinylated probe, 635/667 nm fluorescence (AID 1100); details: higher = more signal
[4] = splicing luciferase reporter signal modulators, primary screen, spliceosome inhibition project, cell-based, HEK293, splice +/- reporter (AID 1101); details: luminescence, 24 h, higher = more signal, called active from +8 up or from −8 down;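 further: HEK293 cells carrying a splicing-competent luciferase reporter gene; test concentration not given here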
[5] = target: Fibroblast growth factor 10 (Homo sapiens) (UniProt O15520); assay: FGF10 binders on small-molecule microarrays, primary screen, biochemical, small-molecule microarray, 635 nm fluorescence (AID 1102); details: FGF10 binding, fluorescence 635 nm, higher = more signal
[6] = test system: glycogen synthase kinase-3 (GSK3A per assay name; protocol says GSK3B); assay: GSK3 binders on small-molecule microarrays, primary screen, biochemical, small-molecule microarray, 635 nm fluorescence, GSK3A (AID 1103); details: small-molecule microarray binding, fluorescence 635 nm; higher = more signal; further: the record names both GSK3A and GSK3B
[7] = target: Epidermal growth factor receptor (Homo sapiens) (UniProt P00533); assay: EGFR binders on small-molecule microarrays, primary screen, biochemical, small-molecule microarray, 635 nm fluorescence (AID 1104); details: EGFR binding, higher = more signal;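 further: score merges 667 nm emission intensity with spot signal to noise over triplicate slides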
[8] = target: Follistatin-related protein 3 (Homo sapiens) (UniProt O95633); assay: FSTL3 binders on small-molecule microarrays, primary screen, biochemical, small-molecule microarray, 635 nm fluorescence (AID 1105); details: FSTL3 binding, higher = more signal;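 further: score merges emission near 667 nm and signal to noise per printed spot across three slides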
[9] = target: Dickkopf-related protein 1 (Homo sapiens) (UniProt O94907); assay: DKK1 binders on small-molecule microarrays, primary screen, biochemical, small-molecule microarray, 635 nm fluorescence scan (AID 1106); details: DKK1 binding, higher = more signal;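 further: score merges emission near 667 nm with signal to noise over three replicate slides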
[10] = test system: Inhibin beta A chain (activin A); assay: INHBA (activin A) binders on microarrays, primary screen, biochemical, small-molecule microarray, 635 nm fluorescence scan (AID 1107); details: small-molecule microarray binding, higher = more signal;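 further: mouse activin A protein probed at 4.33 µg/mL on printed slides; score merges bound-protein fluorescence near 667 nm with spot signal-to-noise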
[11] = test system: Human papillomavirus type 1a protein E7 (residues 44-93); assay: HPV1a E7 fragment binders on microarrays, primary screen, biochemical, small-molecule microarray, residues 44-93, 635 nm fluorescence (AID 1108); details: small-molecule microarray binding, fluorescence 635 nm; higher = more signal;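 further: E7 fragment applied at 1 µg/mL in TBST for 1 h at 4 C; score combines spot fluorescence with its signal to noise ratio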
[12] = modulators of HCV replicon luciferase signal, primary screen, HCV replication inhibitor project, Huh7 cells, luciferase reporter (AID 1109); details: 48 h, higher = more signal;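 further: huh7 hepatoma cells harbouring a luciferase neomycin HCV replicon reporter; luciferase luminescence as measure of HCV replicon replication; test concentration not given here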
[13] = target: Left-right determination factor 2 (Homo sapiens) (UniProt O00292); assay: LEFTY2 binders on small-molecule microarrays, primary screen, biochemical, small-molecule microarray, 635 nm fluorescence scan (AID 1110); details: LEFTY2 binding, higher = more signal
[14] = target: Calmodulin-1 (Homo sapiens) (UniProt P0DP23); assay: CALM1 binders on microarrays, EGTA buffer, profiling panel, biochemical, small-molecule microarray, Cy5-labelled CALM1 (AID 1111); details: Cy5-CALM1 binding fluorescence, higher = more signal;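 further: labelled calmodulin applied in Tris saline Tween buffer holding calcium plus EGTA and DTT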
[15] = target: Calmodulin-1 (Homo sapiens) (UniProt P0DP23); assay: calcium-bound CALM1 binders on microarrays, profiling panel, artefact control for SMM control-protein annotation, biochemical, small-molecule microarray, Cy5-labelled CALM1, plus calcium (AID 1112); details: Cy5-CALM1 binding fluorescence, higher = more signal;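 further: score merges spot fluorescence with signal to noise from triplicate slides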
[16] = small-molecule microarray binders of probe aWnt5a, primary screen, biochemical, biotinylated probe, 635/667 nm fluorescence (AID 1113); details: higher = more signal;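 further: score merges 667 nm fluorescence intensity with signal-to-noise per printed feature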
[17] = small-molecule microarray binders of probe aShh, primary screen, biochemical, biotinylated probe, 635/667 nm fluorescence (AID 1114); details: higher = more signal;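 further: probe is biotin-labelled aShh protein from a stem cell growth factor screen; measures binding of labelled protein to compounds printed on the slide; score merges feature fluorescence at 667 nm with signal-to-noise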
[18] = small-molecule microarray binders of probe aNog, primary screen, biochemical, biotinylated probe, 635/667 nm fluorescence (AID 1115); details: higher = more signal;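 further: probe is biotinylated aNog protein used at 0.15 µg/mL for 1 h at 4 C; z-score combines 667 nm fluorescence of each spot with its signal to noise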
[19] = target: Torsin-1A-interacting protein 1 (Homo sapiens) (UniProt Q5JTV8); assay: LAP1 binders from COS7 cell lysate, primary screen, small-molecule microarray, 635/667 nm fluorescence (AID 1116); details: COS7-hLAP1 lysate binding, 635 nm fluorescence, higher = more signal
[20] = target: Alpha-bungarotoxin (Bungarus multicinctus) (UniProt P60615); assay: alpha-bungarotoxin binders on microarray, profiling panel, artefact control for SMM control protein annotation, biochemical, small-molecule microarray, Alexa647 label, 635/667 nm fluorescence (AID 1117); details: alpha-BTX-A647 binding fluorescence, higher = more signal
Chain of Alpha-bungarotoxin (Bungarus multicinctus) (P60615 whole entry, looked up): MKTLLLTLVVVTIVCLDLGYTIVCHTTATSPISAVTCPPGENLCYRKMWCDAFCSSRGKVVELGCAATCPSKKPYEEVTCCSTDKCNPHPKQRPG

Chain of Follistatin-related protein 3 (Homo sapiens) (O95633 whole entry, looked up): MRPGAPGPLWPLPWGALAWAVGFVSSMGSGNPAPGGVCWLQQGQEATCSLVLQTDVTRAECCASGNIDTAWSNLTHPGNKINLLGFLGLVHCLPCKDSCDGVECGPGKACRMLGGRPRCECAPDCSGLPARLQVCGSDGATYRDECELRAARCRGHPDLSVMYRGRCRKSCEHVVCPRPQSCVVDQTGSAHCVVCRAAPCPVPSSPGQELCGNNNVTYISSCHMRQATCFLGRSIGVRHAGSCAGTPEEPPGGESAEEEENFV
Chain of Fibroblast growth factor 10 (Homo sapiens) (O15520 whole entry, looked up): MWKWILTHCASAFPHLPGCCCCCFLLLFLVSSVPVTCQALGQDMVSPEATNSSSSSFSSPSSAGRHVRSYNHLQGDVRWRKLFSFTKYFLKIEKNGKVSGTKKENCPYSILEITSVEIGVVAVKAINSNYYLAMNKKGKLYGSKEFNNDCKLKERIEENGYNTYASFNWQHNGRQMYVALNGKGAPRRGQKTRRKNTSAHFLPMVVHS
Chain of Dickkopf-related protein 1 (Homo sapiens) (O94907 whole entry, looked up): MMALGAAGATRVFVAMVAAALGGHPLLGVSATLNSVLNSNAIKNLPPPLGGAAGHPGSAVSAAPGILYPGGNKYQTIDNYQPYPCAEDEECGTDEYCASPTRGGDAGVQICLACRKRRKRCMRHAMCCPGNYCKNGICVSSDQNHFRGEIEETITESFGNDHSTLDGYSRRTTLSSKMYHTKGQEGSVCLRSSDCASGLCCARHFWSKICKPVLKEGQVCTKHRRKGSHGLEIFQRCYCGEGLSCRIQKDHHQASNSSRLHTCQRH
Chain of Epidermal growth factor receptor (Homo sapiens) (P00533 whole entry, looked up): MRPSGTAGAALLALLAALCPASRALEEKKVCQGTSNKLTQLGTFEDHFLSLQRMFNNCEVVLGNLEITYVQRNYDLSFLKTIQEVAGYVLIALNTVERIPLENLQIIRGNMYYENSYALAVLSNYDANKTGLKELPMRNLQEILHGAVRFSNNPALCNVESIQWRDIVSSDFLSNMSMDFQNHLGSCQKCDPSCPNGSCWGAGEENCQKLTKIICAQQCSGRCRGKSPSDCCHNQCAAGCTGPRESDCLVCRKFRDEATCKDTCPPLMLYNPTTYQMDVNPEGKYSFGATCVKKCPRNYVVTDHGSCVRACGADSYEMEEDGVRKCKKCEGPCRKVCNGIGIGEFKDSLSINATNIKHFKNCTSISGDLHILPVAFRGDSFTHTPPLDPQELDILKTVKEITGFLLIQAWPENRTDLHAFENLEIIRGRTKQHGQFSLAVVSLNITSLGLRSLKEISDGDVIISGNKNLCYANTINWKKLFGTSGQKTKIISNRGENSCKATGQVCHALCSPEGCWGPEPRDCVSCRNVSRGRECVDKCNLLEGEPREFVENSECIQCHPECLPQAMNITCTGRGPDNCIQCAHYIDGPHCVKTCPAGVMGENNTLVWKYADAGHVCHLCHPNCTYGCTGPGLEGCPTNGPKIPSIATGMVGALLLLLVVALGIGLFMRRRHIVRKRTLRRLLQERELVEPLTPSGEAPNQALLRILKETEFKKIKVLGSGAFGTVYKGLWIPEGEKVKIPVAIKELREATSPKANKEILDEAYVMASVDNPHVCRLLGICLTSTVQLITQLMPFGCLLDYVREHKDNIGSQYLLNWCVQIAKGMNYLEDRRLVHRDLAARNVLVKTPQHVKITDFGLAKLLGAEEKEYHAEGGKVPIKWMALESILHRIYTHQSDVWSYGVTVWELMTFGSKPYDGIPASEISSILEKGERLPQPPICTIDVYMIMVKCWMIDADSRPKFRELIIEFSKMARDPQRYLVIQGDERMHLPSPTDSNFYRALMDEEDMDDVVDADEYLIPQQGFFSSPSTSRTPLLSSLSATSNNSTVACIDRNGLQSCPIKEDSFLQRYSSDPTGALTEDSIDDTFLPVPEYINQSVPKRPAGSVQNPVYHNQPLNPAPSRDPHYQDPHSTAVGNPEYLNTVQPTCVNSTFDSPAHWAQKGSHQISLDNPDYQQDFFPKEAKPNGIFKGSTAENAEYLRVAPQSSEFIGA
Chain of Torsin-1A-interacting protein 1 (Homo sapiens) (Q5JTV8 whole entry, looked up): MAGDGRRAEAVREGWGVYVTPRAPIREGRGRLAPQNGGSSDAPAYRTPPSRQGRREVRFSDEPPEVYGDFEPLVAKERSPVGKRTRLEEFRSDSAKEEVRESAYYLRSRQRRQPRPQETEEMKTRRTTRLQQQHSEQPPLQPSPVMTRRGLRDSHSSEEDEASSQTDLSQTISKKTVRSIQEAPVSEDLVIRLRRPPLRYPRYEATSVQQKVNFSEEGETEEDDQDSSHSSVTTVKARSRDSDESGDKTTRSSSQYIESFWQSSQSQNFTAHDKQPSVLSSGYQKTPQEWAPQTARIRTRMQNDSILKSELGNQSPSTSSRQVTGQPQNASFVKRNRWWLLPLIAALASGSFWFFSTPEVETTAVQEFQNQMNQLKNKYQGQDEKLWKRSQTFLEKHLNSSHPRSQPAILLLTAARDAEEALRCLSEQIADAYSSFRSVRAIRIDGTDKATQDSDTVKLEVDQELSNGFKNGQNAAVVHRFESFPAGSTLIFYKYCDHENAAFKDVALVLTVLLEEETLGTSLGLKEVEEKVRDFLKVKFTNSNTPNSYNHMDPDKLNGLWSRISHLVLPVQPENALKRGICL
Chain of Left-right determination factor 2 (Homo sapiens) (O00292 whole entry, looked up): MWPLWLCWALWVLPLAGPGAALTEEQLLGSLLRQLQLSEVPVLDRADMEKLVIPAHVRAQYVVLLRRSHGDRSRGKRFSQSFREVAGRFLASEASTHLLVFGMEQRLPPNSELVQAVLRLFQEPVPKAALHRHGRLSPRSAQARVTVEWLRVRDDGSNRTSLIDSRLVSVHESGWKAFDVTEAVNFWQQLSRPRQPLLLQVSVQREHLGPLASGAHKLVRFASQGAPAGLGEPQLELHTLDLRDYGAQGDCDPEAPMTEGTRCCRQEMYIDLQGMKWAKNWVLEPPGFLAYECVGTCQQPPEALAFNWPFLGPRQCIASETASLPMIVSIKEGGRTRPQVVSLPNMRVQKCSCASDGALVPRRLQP

Compound	composite z-score [1]	composite z-score [2]	composite z-score [3]	z-score [4]	composite z-score [5]	composite z-score [6]	composite z-score [7]	composite z-score [8]	composite z-score [9]	composite z-score [10]	composite z-score [11]	z-score [12]	composite z-score [13]	composite z-score [14]	composite z-score [15]	composite z-score [16]	composite z-score [17]	composite z-score [18]	composite z-score [19]	composite z-score [20]
OCCCC1=CC(C2CC2)N(Cc2cccc(OC(F)(F)F)c2)CC1 (stereo not given)	1.13	-0.454	-0.286	0.0563 (inactive)	-0.963	-0.798	-0.651	-0.556	0.161	0.526	-0.928	-1.32	-0.119	-0.968	0.115	-0.178	-0.321	-0.641	1	-0.478
CO[C@H]1O[C@H](CO)[C@@H](OC(=O)Nc2ccc(Br)cc2)[C@@H]2OC(=O)[C@H](Cc3cccc(Br)c3)C/C=C/C[C@@H](Cc3cccc(Br)c3)C(=O)O[C@@H]12	0.272	-0.157	0.179	-0.838 (inactive)	0.383	-1.05	-0.461	0.285	-0.0367	0.0396	-0.852	-3.26	-0.402	0.404	0.609	-0.12	-0.221	-0.1	-0.284	0.386
CCN(CC)c1ccc(N2CC=CC34O[C@@H]5C=CCOC(=O)[C@@H]5[C@H]3C(=O)N(CCCCCCO)[C@@H]4C2=O)cc1 (stereo not given in full)	1.85	-0.131	0.844	-0.93 (inactive)	-0.655	-0.559	-0.366	-0.406	-0.863	1.17	1.01	-1.4	-0.699	-0.333	0.48	-0.152	-0.0035	-0.248	2.01	-0.226
COc1ccc(C(=O)Nc2ccc(CN3C(=O)[C@]4(O[C@H](CC(=O)N5CCC[C@H]5CO)[C@@H]([Si](C)(C)c5ccc(OC)cc5)[C@@H]4C)c4ccccc43)cc2)cc1	1.46	-0.314	0.0167	1.76 (inactive)	0.679	0.573	0.352	0.683	0.545	0.0938	1.4	-3.86	0.471	0.453	-0.171	-0.0445	0.0639	0.116	1.08	0.748
C=CCNC(=O)[C@@H]1[C@H]2C(=O)O[C@H](c3ccccc3)[C@H](c3ccccc3)N2[C@H](c2ccc(OCCO)cc2)[C@@]12C(=O)N(C(=O)OCCOC)c1ccc(C#CCC(C(=O)OC)C(=O)OC)cc12	1.32	0.951	0.328	1.01 (inactive)	1.07	1.28	0.719	1.1	1.29	-0.0578	0.805	-1.5	0.969	1.61	0.105	-0.0302	0.199	0.804	1.03	1.26
C=CCN1Cc2ccccc2[C@@H]2OC(c3ccc(OCCCO)cc3)=N[C@]2(CCS(=O)(=O)c2ccccc2)C1=O	1.53	0.205	0.825	0.211 (inactive)	1.4	1.32	1.01	1.43	1.41	1.1	1.33	-1.48	0.954	0.804	-0.321	-0.0009	0.377	0.714	1.58	1.42
COc1ccccc1CN1C(=O)c2ccccc2[C@@]2(Cc3ccccc3N(CCCN(C)C)C2=O)[C@@H]1c1ccc(CO)cc1	0.269	-0.169	-0.649	-0.706 (inactive)	0.165	0.0081	0.237	0.76	1.05	1.19	-0.0362	-1.86	0.524	-0.0574	-0.688	-0.165	-0.282	-0.273	0.0163	-0.94
C=CCC(OC(C)=O)[C@@H]1[C@@H](N(Cc2ccc(-c3ccccc3)cc2)C(=O)Cc2ccc(F)cc2)c2cc(OCCCO)ccc2N1C(=O)c1ccc2ccccc2c1 (stereo not given in full)	-0.352	-0.0183	0.345	-0.519 (inactive)	0.0036	0.0557	0.0144	0.268	-0.4	1.18	0.0163	-0.381	-0.0251	-0.0052	0.28	-0.141	-0.221	-0.0632	0.402	-0.0517
C[N+](C)(C)CCCC[C@@H]1NC(=O)[C@H]2C[C@@H](C(=O)NCCCCCCNC(=O)CS)[C@@H](c3ccc(O)cc3)N2C1=O	-0.783	-0.0452	0.782	-0.45 (inactive)	-0.347	-1.09	-0.805	-0.884	-0.628	0.507	-1.07	-0.237	-1.4	-0.493	0.55	-0.178	-0.138	-0.0604	1.51	0.539
C=CC1c2cc(O)c(OC)cc2CCN1Cc1cccc(OC(F)(F)F)c1 (stereo not given)	-0.128	-0.0819	0.516	-0.918 (inactive)	-0.438	-0.765	-0.417	0.0396	-0.0102	1.64	0.625	-1.79	-0.154	0.667	-0.566	-0.175	-0.0146	-0.483	0.828	0.39
C=CCC(OC(C)=O)[C@@H]1[C@@H](N(Cc2ccc(-c3cccc(C(F)(F)F)c3)o2)C(=O)Cc2ccc(OC)cc2)c2cc(OCCCO)ccc2N1C(=O)c1ccc2ccccc2c1 (stereo not given in full)	0.403	-0.179	0.577	-0.814 (inactive)	-0.344	-1.46	-0.488	0.195	-0.298	1.39	-0.759	0.613	-0.394	-0.477	-0.506	-0.124	-0.214	-0.261	-0.157	-0.0185
